Test results as given in PubChem BioAssay AID1224817 (Yan Lab, Georgia Cancer Center, Augusta University, 2016).
The whole screen tested about 2,000 compounds, of which about 25 (1%) were called active. This is one part of a sample in which actives are shown more often than they occur. Unmarked numbers belong to inactive results.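 The calls were made as follows: active = log2 luciferase ratio at or below -0.5849, meaning signal at two thirds of solvent-only control or lower; inactive = the rest.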

test: eIF4E expression suppression, luciferase knock-in reporter – cell-based, HT1080, primary screen (AID 1224817); settings: HT1080 EIF4E-luc2 knock-in reporter, 16 h, at 2.5 µM, hits give low values;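 also: luciferase reports endogenous eIF4E expression since it is co-expressed from the native EIF4E locus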

Structure (SMILES)	log2 luciferase activity ratio
Cc1ccc(C)c(C2NC(=O)c3ccccc3N2)c1 (centres undefined)	-0.685 (active)
C[C@@H]1C[C@H]2[C@@H]3CCC4=CC(=O)C=C[C@]4(C)[C@@]3(Cl)[C@@H](Cl)C[C@]2(C)[C@@]1(O)C(=O)COP(=O)(O)O	0.28
O=C(O)c1nn(-c2ccc(Cl)cc2)c2c1C(=O)c1ccccc1C2=O	0.061
COc1cccc2c1C(CO)N1C(C#N)C3CC(C(=O)O)C(C1C2)N3C (centres undefined)	-1.55 (active)
OC(Cc1cccnc1)(c1ccccc1)c1ccccc1	-0.0482
Oc1c(Cl)cc(C(c2cc(Cl)c(O)c(Cl)c2)C(c2cc(Cl)c(O)c(Cl)c2)c2cc(Cl)c(O)c(Cl)c2)cc1Cl	-0.198
O=C(O)CNC(=O)c1ccccc1O	0.226
Oc1ccc2ccccc2c1CN(Cc1c(O)ccc2ccccc12)C1CCCCC1	-0.018
CN(C)c1ccc2nc3c(C(=O)O)cc(=O)c(O)c-3oc2c1	-2.21 (active)
Cn1cc(NC(=O)c2cc(NC(=O)c3cc(NC=O)cn3C)cn2C)cc1C(=O)NCCC(=N)N	-0.0884
O=C(O)[C@H](c1ccccc1)[C@@H](C(=O)O)c1ccccc1	-0.0929
N=C(N)SCc1cccc2c(=O)cc(-c3ccccc3)oc12	-0.583
O=C(Nc1ccc(Nc2ccc3c(c2)C(=O)c2ccccc2C3=O)c2c1C(=O)c1ccccc1C2=O)c1ccccc1	0.326
O=C(O)C(=O)/C=C(\O)c1ccc(Br)cc1	-0.065
Nc1nc(Cl)cc(NCCO)n1	-0.615 (active)
O=C(O)C1Cc2c([nH]c3ccccc23)C(CCCCO)N1 (centres undefined)	-0.0145
CCCCCC[C@H]([C@H](C)O)n1cnc2c(N)ncnc21	-0.0979
COc1ccc(/C=N/NC(=O)O)cc1	0.161
CCCNc1ncnc2[nH]ncc12	-0.531
C[N+](C)(C)/N=C/c1ccc(O)c(O)c1	-0.303

Structure (SMILES)	log2 luciferase activity ratio
CC(=O)[C@H]1CC[C@@H]2[C@]1(C)CC=C1[C@]23C=C[C@]2(C[C@@H](O)CC[C@]12C)C(C(=O)O)C3C(=O)O (some centres undefined)	-0.137
CC1CCCC(CC(=O)O)(CC(=O)O)C1 (centres undefined)	0.274
COc1c2c(cc3c1[C@@H]1Oc4c(ccc(O)c4CC=C(C)C)[C@@H]1CO3)OC(C)(C)C=C2	-0.0761
O=S1(=O)OC(c2ccc(O)cc2)(c2ccc(O)cc2)c2ccccc21	0.424
Nc1nccc(Nc2ccc(S(N)(=O)=O)cc2)n1	-0.103
O=C(O)c1ccc(Cc2ccccc2C(=O)O)cc1	-0.21
O=C(O)CC1OCC=C2C[N+]3([O-])CCC45c6ccccc6NC4C1C2CC53 (centres undefined)	0.195
CN1CC(c2ccccc2)C(O)(C2(c3ccccc3)CN(C)CC(c3ccccc3)C2=O)C(c2ccccc2)C1 (centres undefined)	-0.0781
CN(CCc1ccccn1)c1ccc2c(c1)C(=O)c1ccccc1-2	0.213
NC(Cc1nn[nH]n1)C(=O)O (centres undefined)	-0.174
O=C(O)C1CC[N-]CC1.O=C(O)C1CC[N-]CC1.[Cl][Pt+2]([Cl])([Cl])[Cl]	-0.241
O=C(O)CC1(C(=O)O)CCCCC1	-0.621 (active)
NNC(=O)CCc1ccc2ccc3ccccc3c2c1	-0.0063
O=C(O)[C@@H]1[C@H](C(=O)O)[C@H](C(=O)O)C[C@@H]1C(=O)O	-0.306
COc1nc(N)nc2c1ncn2C1CC(O)C(CO)O1 (centres undefined)	0.0307
N[C@H](C(=O)O)[C@H]1ON=C(Cl)[C@@H]1O	-0.333
O=C(O)c1cccc(CN2CCCCC2)c1	0.0092
C=C[C@]1(C)C[C@@H](OC(=O)CO)[C@@]2(C)[C@H](C)CC[C@]3(CCC(=O)[C@H]32)[C@@H](C)[C@@H]1O	0.127
C/C(=N\[N+](C)(C)C)c1ccc(C)c(C)c1	-0.284
COC(=O)C1OC(SCCN)C(O)C(O)C1O (centres undefined)	0.246

Structure (SMILES)	log2 luciferase activity ratio
COc1cc2c(cc1OC)C(CCN)=NCC2	-0.216
CC1(C)CC23C4COC(=O)C2CCC1C3CC4=O (centres undefined)	0.113
O=[N+]([O-])c1nccn1CC(O)CN1CCCCC1 (centres undefined)	0.364
C=C1C(=O)OC2C1C(OC(=O)/C(C)=C/C)CC(O)(CCl)C1C(OC(C)=O)C=C(C)C21O (centres undefined)	-1.14 (active)
CCCCN(c1ccccc1)c1ncnc2c1cnn2C	-0.0702
Cc1cc(=Nc2ccc3c(c2)c(N)cc(C)[n+]3C)nc(N)n1C	-0.0953
OCCN(CO)CO	-0.297
OC1C(O)C(O)C(O)C(O)C1O (centres undefined)	-0.102
N=C1C(O)C2(I)c3ccccc3N3C(=N)C(O)C4c5ccccc5N1C4C32 (centres undefined)	0.988
Oc1ccc(Cc2nccc3cc(O)c(O)cc23)cc1O	-0.044
OC1(c2ccccc2)c2ccccc2NC2=NCCN21 (centres undefined)	0.416
O=[N+]([O-])c1cc(Cl)cc2c1nc(NCCO)c1ccccc12	0.0337
CN(C)CCC(=O)[C@@]1(O)CC[C@H]2[C@@H]3CC=C4C[C@@H](O)CC[C@]4(C)[C@H]3CC[C@@]21C	0.263
O=C(O)C1OC1C(=O)O (centres undefined)	-0.131
O=C(O)/C=C\C(=O)Nc1ccccn1	0.0837
OC(c1cc(C23CC4CC(CC(C4)C2)C3)nc2c(Cl)cc(Cl)cc12)C1CCCCN1 (centres undefined)	0.104
NC(=O)N/N=C1/CCC(O)CC1CC(=O)O (centres undefined)	-0.0076
NCCNCC(O)CO (centres undefined)	0.073
O=C(O)CCSC1=NCCN1	-0.275
